These results are taken from PubChem BioAssay (Tox21).

Values without a mark were called inactive. Inconclusive results are not listed. The source made the active and inactive calls. Unless noted, calls come from the whole dose curve; as a rule, active = well fitted curve in the direction sought with a large enough effect in the repeat runs; inconclusive = weak or mixed curves; inactive = no such curve, though single readings can be large; an effect the other way counts as inactive or inconclusive.

The nature of assay [1]: A CellTox Green Cytotoxicity Assay to monitor cytotoxicity in HepG2 cells - 0 hour (AID 1224882). Note: nearly all actives have a fitted effect of over 35% in size. The method in brief:
(§1)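 Cytotoxicity was tracked as dead-cell DNA fluorescence in HepG2 cells treated with test compounds at 37 C; each time-point value comes from one kinetic series spanning 0, 8, 16, 24, 32 and 40 h.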

The nature of assay [2]: A CellTox Green Cytotoxicity Assay to monitor cytotoxicity in HepG2 cells - 32 hour (AID 1224883). Note: nearly all actives have a fitted effect of over 50% in size. The method in brief:
as §1

Assay [3] can be described thus: A CellTox Green Cytotoxicity Assay to monitor cytotoxicity in HEK293 cells - 8 hour (AID 1224884). Note: nearly all actives have a fitted effect of over 35% in size. The method in brief:
(§2)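 Real-time, in one plate: 600 HEK293 cells/well with dead-cell DNA dye, pinned compound after 5 h, 37 C incubation over 40 h; viable cells give no appreciable fluorescence.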

Assay [4] can be described thus: qHTS RealTime-Glo MT Cell Viability Assay in HepG2 cells - 16 hour (AID 1224885). Note: nearly all actives have a fitted effect of over 50% in size. The essentials: (§3)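 Compound treatment began 5 h after plating HepG2 cells (600/well) with NanoLuc luciferase and prosubstrate. Plates stayed at 37 C for 40 h; luminescence was captured at six time points, 0 h through 40 h.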
The nature of assay [5]: qHTS RealTime-Glo MT Cell Viability Assay in HEK293 cells - 24 hour (AID 1224886). Note: top concentration of the series differs between compounds; nearly all actives have a fitted effect of over 50% in size. The method in brief:
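Quantitative high-throughput screen of the Tox21 10K library in HEK293: cells and RealTime-Glo reagents plated together, compound added at 5 h, luminescence monitored through 40 h at 37 C.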

Assay [6] in a line: qHTS RealTime-Glo MT Cell Viability Assay in HEK293 cells - 8 hour (AID 1224887). Note: top concentration of the series differs between compounds; nearly all actives have a fitted effect of over 50% in size. The essentials:
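Kinetic, non-lysing viability readout. Seed HEK293 (600/well) with reagent, incubate 5 h at 37 C/5% CO2, pin 23 nL compound in DMSO, incubate at 37 C, read luminescence at 0, 8, 16, 24, 32, 40 h.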

Assay [7] is described as follows: A CellTox Green Cytotoxicity Assay to monitor cytotoxicity in HEK293 cells - 16 hour (AID 1224888). Note: nearly all actives have a fitted effect of over 35% in size. The essentials: as §2
The nature of assay [8]: qHTS RealTime-Glo MT Cell Viability Assay in HepG2 cells - 0 hour (AID 1224889). Note: nearly all actives have a fitted effect of over 50% in size. The method in brief:
as §3

A short description of assay [9]: A CellTox Green Cytotoxicity Assay to monitor cytotoxicity in HepG2 cells - 8 hour (AID 1224890). Note: nearly all actives have a fitted effect of over 45% in size. The method in brief: as §1
The nature of assay [10]: qHTS assay to identify small molecule antagonists of the estrogen receptor alpha (ER-alpha) signaling pathway using the BG1 cell line in the presence of 0.1 nM 17-beta-estradiol - cell viability counter screen (AID 1259241). Note: nearly all actives have a fitted effect of over 40% in size. The essentials:
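CellTiter-Fluor read (30 min, 37C) on ER-alpha/ERE-luc VM7Luc4E2 cells; 22 hr compound treatment; agonist 0.1 nM E2 final; same-well multiplex.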

The nature of assay [11]: qHTS assay to identify small molecule antagonists of the androgen receptor (AR) signaling pathway using the MDA cell line in the presence of 0.5 nM R1881 - cell viability counter screen (AID 1259242). Note: nearly all actives have a fitted effect of over 45% in size. The essentials:
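Cells seeded at 3,000/well and allowed 5 hr at 37C, 0% CO2 before compound transfer and R1881 (0.5 nM final) addition; 16 hr later, live-cell protease fluorescence indicated cytotoxicity.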

Assay [12] concerns the target Estrogen receptor (Homo sapiens) (UniProt P03372). In words: qHTS assay to identify small molecule antagonists of the estrogen receptor alpha (ER-alpha) signaling pathway using the BG1 cell line in the presence of 0.1 nM 17-beta-estradiol (AID 1259244). Note: nearly all actives have a fitted effect of over 50% in size. Note: potency is the fitted concentration of half-maximal effect. The method in brief:
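Luciferase signal from VM7Luc4E2 ERE-reporter cells, co-dosed with test compound and 0.1 nM final 17beta-estradiol for 22 h, read with ONE-Glo.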

A short description of assay [13]: qHTS assay to identify small molecule phospholipidosis (PLD) inducers (AID 1259344; active = well fitted curve in the direction sought with a large enough effect; an effect the other way counts as inactive or inconclusive). The essentials: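 After 4 h attachment on collagen I, HepG2 cells were dosed with compound alongside LipidTOX Red, kept 24 h at 37 C, fixed, and imaged for lamellar phospholipid pits.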
Assay [14] is described as follows: qHTS assay to identify small molecule HDAC inhibitors (AID 1259364).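 Note: wild-type HCT-116 cells with endogenous class I/II HDAC activity; top concentration of the series differs between compounds; nearly all actives have a fitted effect of over 45% in size.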 The essentials: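 HCT-116 wt cells, 1,500/well, overnight attach. Compounds (DMSO) 2 h, 37 °C. HDAC-Glo I/II, 30 min RT. Luminescence.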
The nature of assay [15]: qHTS assay to identify small molecule HDAC inhibitors - cell viability counter screen (AID 1259365). The method in brief:
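To flag cytotoxic hits, 1,500 wild-type HCT-116 cells per well, plated the day before, receive test compounds for 2hr at 37 C before CellTiter-Glo reagent and a luminescence read.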

A short description of assay [16]: qHTS assay to identify small molecule agonists of the sonic hedgehog signaling (Shh) pathway - cell viability counter screen (AID 1259366). Note: nearly all actives have a fitted effect of over 50% in size. The essentials: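 Fluorescence from CellTiter-Fluor reports live cells in this counter screen. NIH/3T3-derived Gli1-Luc reporter cells receive test compounds for 24hr at 37C; reagent goes in at 23hr.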
Assay [17] in a line: qHTS assay to identify small molecule antagonists of the sonic hedgehog signaling (Shh) pathway - cell viability counter screen (AID 1259367). Note: nearly all actives have a fitted effect of over 55% in size. The essentials: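 Conditioned medium drove Shh signaling in 3T3 Gli1-Luc cells exposed to compounds at 37C and 5% CO2. Viability was determined from CellTiter-Fluor fluorescence, with reagent incubated 1 hr after 23 hr of treatment.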

Assay [18] can be described thus: qHTS assay to identify small molecule agonists of the sonic hedgehog signaling (Shh) pathway (AID 1259368; calls by dose curve;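 note: NIH/3T3-derived 3T3Gli1-Luc cells carrying a stable Gli1-driven firefly luciferase reporter; series mostly up to about 92 µM; nearly all actives have a fitted effect of over 15% in size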). The essentials:
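Following a 24 hr incubation with DMSO-dissolved compounds at 37 C, 5% CO2, Gli1-Luc NIH/3T3-derived cells received luciferase reagent for 30 min at room temperature prior to luminescence measurement.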

A short description of assay [19]: qHTS assay to identify small molecule antagonists of the sonic hedgehog signaling (Shh) pathway (AID 1259369; calls by dose curve; note: nearly all actives have a fitted effect of over 45% in size). The essentials:
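Read-out is luminescence from a firefly luciferase gene controlled by the Gli1 response element, in 3T3Gli1-Luc cells pre-incubated 4hr then exposed to compounds and conditioned medium for 24hr.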

The target of assay [20] is Androgen receptor (Homo sapiens) (UniProt P10275). In words: qHTS assay to identify small molecule antagonists of the androgen receptor (AR) signaling pathway using the MDA cell line in the presence of 0.5 nM R1881 (AID 1259243). Note: nearly all actives have a fitted effect of over 50% in size. The method in brief:
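Luminescence from an AR/GR-responsive MMTV-luciferase construct in MDA-kb2 breast carcinoma cells, read 30 min after ONE-Glo, following 16 hr co-treatment with compounds and 0.5 nM R1881.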
% is set by controls: 0 for no effect and ±100 for the full control effect.

Estrogen receptor (Homo sapiens), sequence (P03372 whole entry, looked up): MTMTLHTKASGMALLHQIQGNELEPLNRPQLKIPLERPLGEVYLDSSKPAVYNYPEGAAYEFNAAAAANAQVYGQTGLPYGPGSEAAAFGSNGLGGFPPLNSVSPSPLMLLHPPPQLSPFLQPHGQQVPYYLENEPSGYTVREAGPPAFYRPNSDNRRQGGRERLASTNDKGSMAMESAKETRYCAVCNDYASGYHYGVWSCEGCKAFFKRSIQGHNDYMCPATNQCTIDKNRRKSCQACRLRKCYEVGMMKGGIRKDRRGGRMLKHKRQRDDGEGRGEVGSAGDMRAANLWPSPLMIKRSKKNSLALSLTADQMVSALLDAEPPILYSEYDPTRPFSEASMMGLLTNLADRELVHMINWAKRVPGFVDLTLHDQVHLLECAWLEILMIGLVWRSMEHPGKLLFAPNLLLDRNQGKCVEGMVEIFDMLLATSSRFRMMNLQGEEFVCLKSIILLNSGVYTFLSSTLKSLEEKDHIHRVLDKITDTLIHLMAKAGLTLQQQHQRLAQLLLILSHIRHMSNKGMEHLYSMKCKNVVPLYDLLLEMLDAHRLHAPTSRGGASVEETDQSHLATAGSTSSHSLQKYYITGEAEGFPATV
Androgen receptor (Homo sapiens), sequence (P10275 whole entry, looked up): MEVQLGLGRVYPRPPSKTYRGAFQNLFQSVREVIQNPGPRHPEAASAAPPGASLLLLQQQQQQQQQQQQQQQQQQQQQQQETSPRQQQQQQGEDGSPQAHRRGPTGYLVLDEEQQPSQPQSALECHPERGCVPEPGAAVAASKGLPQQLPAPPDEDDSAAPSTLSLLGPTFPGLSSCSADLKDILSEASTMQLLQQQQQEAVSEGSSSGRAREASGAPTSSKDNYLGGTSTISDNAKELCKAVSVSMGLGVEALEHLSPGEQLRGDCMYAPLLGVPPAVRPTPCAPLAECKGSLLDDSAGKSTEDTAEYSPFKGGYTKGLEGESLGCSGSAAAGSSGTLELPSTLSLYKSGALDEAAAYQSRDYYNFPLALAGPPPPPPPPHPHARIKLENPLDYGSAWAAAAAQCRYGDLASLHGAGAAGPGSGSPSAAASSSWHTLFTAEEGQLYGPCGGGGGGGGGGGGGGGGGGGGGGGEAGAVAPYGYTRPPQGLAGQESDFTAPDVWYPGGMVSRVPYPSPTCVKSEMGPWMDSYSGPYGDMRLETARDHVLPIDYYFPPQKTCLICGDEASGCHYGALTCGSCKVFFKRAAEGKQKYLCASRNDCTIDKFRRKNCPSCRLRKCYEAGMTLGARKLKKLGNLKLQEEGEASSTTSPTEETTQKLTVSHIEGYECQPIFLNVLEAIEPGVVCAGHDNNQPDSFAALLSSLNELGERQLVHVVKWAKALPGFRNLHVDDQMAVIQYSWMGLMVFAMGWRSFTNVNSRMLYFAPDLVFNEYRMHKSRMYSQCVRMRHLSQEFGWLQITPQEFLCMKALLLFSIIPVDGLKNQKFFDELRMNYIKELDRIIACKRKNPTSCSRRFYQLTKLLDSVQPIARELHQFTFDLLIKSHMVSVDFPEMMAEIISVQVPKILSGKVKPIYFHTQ

As to `CCOc1cc(OCC)c(C(=O)CCC(=O)O)cc1OCC`, the Potency entry in assay [1], in [2], in assay [3], in assay [4], in [5] and in assay [6] was “inactive” throughout. The Potency result in [7], in assay [8], in [9], in assay [10], in assay [11] and in assay [12] was “inactive” throughout. Further, the Potency entry in assay [13], in [14], in assay [16], in assay [17] and in assay [19] was “inactive” throughout. Also, the outcome in assay [15] and in [18] was inactive.
Consider `C[Si](C)O[Si](C)(C)O[Si](C)(C)O[Si](C)C`, for which the Potency result in assay [1], in [2], in assay [3], in assay [4], in [5] and in assay [6] was “inactive” throughout. Further, the Potency result in assay [7], in assay [8], in [9], in [10], in assay [11] and in assay [12] was “inactive” each time. In addition, the Potency result in assay [14], in assay [16], in [17] and in assay [19] was “inactive” throughout. The outcome in assay [15] and in assay [18] was inactive.
Consider `Nc1nc(N)c2nc(CNc3ccc(C(=O)N[C@@H](CCC(=O)O)C(=O)O)cc3)cnc2n1`, for which the Potency result in [1], in assay [2], in assay [3], in assay [4], in [5] and in assay [6] was “inactive” throughout. The Potency entry in assay [7], in assay [8], in [9], in assay [10], in assay [11] and in [12] was “inactive” throughout. Also, the Potency result in assay [13], in assay [14] and in [19] was “inactive” throughout. Moreover, the call in [15] and in assay [18] was inactive.
In the case of `O=C(CCN1CCN2CCCC2C1)N1c2ccccc2Sc2ccc(Cl)cc21` (stereo unspecified), the cytotoxicity in assay [1] is 0.972% [at 15.8 µM]. In addition, the cytotoxicity increase in [2] is 16.3% [at 15.8 µM]; in assay [3], -4.39% [at 15.8 µM]; in assay [9], 7.39% [at 15.8 µM]. In addition, the activity change, negative = cytotoxic in assay [4] was -5.42% [at 15.8 µM]. Besides, the activity change, negative = cytotoxicity in assay [5] is -17.5% [at 15.8 µM]; in assay [6], -6.11% [at 15.8 µM]; in [8], -0.655% [at 15.8 µM]; in [10], -14.8% [at 19 µM]; in [15], -2.44% [at 19 µM]. In addition, the activity change is 1.83% [at 15.8 µM, stronger effect = higher value] in [7] and -0.0401% [at 18.9 µM] in [18]. Further, the viability change, negative = cytotoxic in assay [11] is -3.61% [at 19 µM]. For the same molecule, the activity, negative = inhibition in [20] is -18% [at 19 µM]. Also, the activity change, negative = inhibition in assay [12] was 3.86% [at 19 µM]; in assay [14], 3.91% [at 19 µM]; in assay [19], -18.5% [at 19 µM].
With `COCCO`, the Potency result in assay [1], in assay [2], in assay [3], in assay [4], in assay [5] and in assay [6] was “inactive” in each case. Moreover, the Potency result in assay [7], in assay [8], in [9], in assay [10], in [11] and in assay [14] was “inactive” throughout. Besides, the Potency result in [16], in assay [17] and in assay [19] was “inactive” throughout. Moreover, the molecule was called inactive in [15] and in assay [18].
As to `CCOc1ccc2[nH]cc(C(=O)NCc3ccccc3)c(=O)c2n1`, the Potency entry in [1], in assay [2], in assay [3], in assay [4], in assay [5] and in [6] was “inactive” in each case. Besides, the Potency result in assay [7], in [8], in assay [9], in assay [10], in assay [11] and in [14] was “inactive” in each case. The Potency entry in assay [16] was “inactive”. Moreover, the Potency in assay [12] is 54.5 µM (active). The result in assay [15] and in [18] was inactive.
On to `Cc1ccc(C(C)c2ccc(C)c(C)c2)cc1C`, for which the Potency entry in assay [1], in [2], in [3], in assay [4], in assay [5] and in assay [6] was “inactive” in each case. Moreover, the Potency entry in [7], in [8], in [9], in [10], in assay [11] and in [12] was “inactive” in each case. The Potency result in assay [14], in assay [16] and in assay [19] was “inactive” in each case. Moreover, the molecule was classed as inactive in assay [15] and in assay [18].
